Assay results as given in the supplement of paper PMC10849652.
The full data set covers some 8,800 targets. This sample favours those with a hit. About 0.5% of all pairs of compound and target were hits.

Tests used:
Assay in all cases: log2 fold change, soluble protein after heating vs DMSO (PISA); higher = thermal stabilisation; K562 lysate, 10 uM; active = over 0.2 and 3.5 SD of the protein, either way, in both replicates (recomputed)
vemurafenib = compound: CCCS(=O)(=O)Nc1ccc(F)c(C(=O)c2c[nH]c3ncc(-c4ccc(Cl)cc4)cc23)c1F [vemurafenib]
Procedure, shortened: (§1)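 The values are log-two fold changes in thermal stability compared with solvent controls and come from duplicates. They were obtained by TMTpro 16plex LC-MS/MS, with channel sums equalised, on the supernatant after 21,000xg for 90 min. That supernatant came from crude K562 extract at 1 mg/mL protein treated with 10 μM compound for 30 min, heated for 3 min across 48°C-58°C, pooled and brought to 0.5% NP-40 at 4°C.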

[1] = compound: CCCS(=O)(=O)Nc1ccc(F)c(C(=O)c2c[nH]c3ncc(Cl)cc23)c1F
Procedure, shortened: as §1

barasertib = compound: CCN(CCCOc1ccc2c(Nc3cc(CC(=O)Nc4cccc(F)c4)[nH]n3)ncnc2c1)CCOP(=O)(O)O [barasertib]
Procedure, shortened: as §1

[2] = compound: CC[C@@H]1C(=O)N(C)c2cnc(Nc3ccc(C(=O)NC4CCN(C)CC4)cc3OC)nc2N1C1CCCC1
Procedure, shortened: as §1

volasertib = compound: CC[C@@H]1C(=O)N(C)c2cnc(Nc3ccc(C(=O)N[C@H]4CC[C@H](N5CCN(CC6CC6)CC5)CC4)cc3OC)nc2N1C(C)C [volasertib]
Procedure, shortened: as §1

[3] = compound: CCn1c(C(=O)N(C2CC2)C2CC2)cc2c3c(ncn3C)c(Nc3cc(C)n(C)n3)nc21
Procedure, shortened: as §1

[4] = compound: CCn1cc(-c2ccnc3[nH]c(-c4cccc(CN(C)C)c4)cc23)c(-c2ccc(NC(=O)N(C)C)cc2)n1
Procedure, shortened: as §1

[5] = compound: CN1CCC(CNc2ccc3ncc(-c4cccc(OC(F)(F)F)c4)n3n2)CC1
Procedure, shortened: as §1

saracatinib = compound: CN1CCN(CCOc2cc(OC3CCOCC3)c3c(Nc4c(Cl)ccc5c4OCO5)ncnc3c2)CC1 [saracatinib]
Procedure, shortened: as §1

sotrastaurin = compound: CN1CCN(c2nc(C3=C(c4c[nH]c5ccccc45)C(=O)NC3=O)c3ccccc3n2)CC1 [sotrastaurin]
Procedure, shortened: as §1

alvocidib = compound: CN1CC[C@H](c2c(O)cc(O)c3c(=O)cc(-c4ccccc4Cl)oc23)[C@H](O)C1 [alvocidib]
Procedure, shortened: as §1

Tubastatin A = compound: CN1CCc2c(c3ccccc3n2Cc2ccc(C(=O)NO)cc2)C1 [Tubastatin A]
Procedure, shortened: as §1

[6] = compound: CNC(=O)C1=CC=CC=C1NC2=NC(=NC=C2Cl)NC3=C(C=C(C=C3)N4CCOCC4)OC
Procedure, shortened: as §1

defactinib = compound: CNC(=O)c1ccc(Nc2ncc(C(F)(F)F)c(NCc3nccnc3N(C)S(C)(=O)=O)n2)cc1 [defactinib]
Procedure, shortened: as §1

[7] = compound: CNc1nc(-c2ccc3c(N)n[nH]c3c2)cc(N2C[C@@H](C(=O)NC3CCCCC3)CC[C@H]2C)n1
Procedure, shortened: as §1

encorafenib = compound: COC(=O)N[C@@H](C)CNc1nccc(-c2cn(C(C)C)nc2-c2cc(Cl)cc(NS(C)(=O)=O)c2F)n1 [encorafenib]
Procedure, shortened: as §1

[8] = compound: COC(=O)[C@H](CCSC)NC(=O)C1=C(C=C(C=C1)NC[C@H](CS)N)C2=CC=CC=C2
Procedure, shortened: as §1

alisertib = compound: COc1cc(Nc2ncc3c(n2)-c2ccc(Cl)cc2C(c2c(F)cccc2OC)=NC3)ccc1C(=O)O [alisertib]
Procedure, shortened: as §1

[9] = compound: COc1cc2nc(-c3cc(F)ccc3O)nc(N[C@@H]3CNC[C@H]3C(C)(C)O)c2cc1OC
Procedure, shortened: as §1

gefitinib = compound: COc1cc2ncnc(Nc3ccc(F)c(Cl)c3)c2cc1OCCCN1CCOCC1 [gefitinib]
Procedure, shortened: as §1

Measured: log2 fold change

FHOD1 (UniProt Q9Y613)
inactive: vemurafenib -0.018 | [1] 0.018 | barasertib 0.042 | [2] -0.05 | volasertib -0.034 | [3] 0.048 | [4] 0.013 | [5] -0.017 | saracatinib 0.015 | sotrastaurin 0.036 | alvocidib -0.034 | Tubastatin A -0.129 | [6] 0.014 | defactinib 0.033 | [7] 0.006 | encorafenib 0.021 | [8] 0.028 | alisertib 0.011 | [9] 0.002 | gefitinib -0.013

EPN2 (UniProt O95208)
active: [4] -0.417
inactive: vemurafenib 0.019 | [1] 0.027 | barasertib 0.043 | [2] 0.044 | volasertib 0.016 | [3] -0.002 | [5] 0.08 | saracatinib 0.004 | sotrastaurin 0.002 | alvocidib -0.079 | Tubastatin A -0.008 | [6] 0.001 | defactinib 0.005 | [7] 0.009 | encorafenib 0.016 | [8] -0.051 | alisertib 0.002 | [9] 0.03 | gefitinib -0.014

EIF3I (UniProt Q13347)
Chain of UniProt Q13347 (Q13347 whole entry, looked up): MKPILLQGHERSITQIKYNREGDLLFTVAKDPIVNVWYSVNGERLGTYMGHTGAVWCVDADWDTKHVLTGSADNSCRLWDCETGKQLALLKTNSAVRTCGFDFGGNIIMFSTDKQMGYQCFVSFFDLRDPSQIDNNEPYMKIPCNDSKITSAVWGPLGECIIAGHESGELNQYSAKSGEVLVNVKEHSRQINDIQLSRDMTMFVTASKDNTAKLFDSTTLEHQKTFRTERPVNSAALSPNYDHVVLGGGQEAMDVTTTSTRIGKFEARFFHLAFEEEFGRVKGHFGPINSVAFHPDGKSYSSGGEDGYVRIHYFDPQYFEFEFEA
inactive: vemurafenib 0.017 | [1] 0.025 | barasertib 0.017 | [2] -0.113 | volasertib -0.078 | [3] 0.011 | [4] -0.034 | [5] -0.03 | saracatinib -0.008 | sotrastaurin 0.027 | alvocidib 0.034 | Tubastatin A -0.126 | [6] 0.01 | defactinib 0.002 | [7] -0.043 | encorafenib -0.018 | [8] 0.156 | alisertib 0.003 | [9] 0.009 | gefitinib -0.03

FARSA (UniProt Q9Y285)
Chain of UniProt Q9Y285 (Q9Y285 whole entry, looked up): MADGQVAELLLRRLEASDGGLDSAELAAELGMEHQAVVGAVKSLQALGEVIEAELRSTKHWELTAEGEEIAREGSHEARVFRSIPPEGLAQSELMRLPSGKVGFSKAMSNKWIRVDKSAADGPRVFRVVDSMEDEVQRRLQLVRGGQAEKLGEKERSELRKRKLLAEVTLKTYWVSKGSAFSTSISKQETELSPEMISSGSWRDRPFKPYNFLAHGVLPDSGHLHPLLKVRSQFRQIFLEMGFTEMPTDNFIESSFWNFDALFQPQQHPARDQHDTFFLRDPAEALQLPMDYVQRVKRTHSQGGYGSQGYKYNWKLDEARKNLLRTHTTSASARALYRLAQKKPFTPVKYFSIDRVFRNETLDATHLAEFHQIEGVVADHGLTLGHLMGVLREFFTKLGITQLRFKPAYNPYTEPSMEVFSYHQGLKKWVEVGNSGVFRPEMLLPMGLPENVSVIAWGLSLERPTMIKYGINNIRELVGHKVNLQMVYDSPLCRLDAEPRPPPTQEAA
active: sotrastaurin 0.583
inactive: vemurafenib -0.002 | [1] -0.01 | barasertib -0.012 | [2] 0.091 | volasertib -0.035 | [3] -0.068 | [4] -0.018 | [5] 0.054 | saracatinib 0.03 | alvocidib -0.003 | Tubastatin A -0.105 | [6] 0.007 | defactinib 0.045 | [7] 0.019 | encorafenib -0.02 | [8] 0.098 | alisertib 0.01 | [9] 0.017 | gefitinib -0.014

ERAL1 (UniProt O75616)
active: [5] -0.359
inactive: vemurafenib -0.058 | [1] -0.016 | barasertib -0.032 | [2] 0.065 | volasertib -0.046 | [3] 0.059 | [4] -0.065 | saracatinib -0.035 | sotrastaurin 0.02 | alvocidib 0.005 | Tubastatin A -0.151 | [6] -0.03 | defactinib 0.027 | [7] -0.015 | encorafenib -0.018 | [8] 0.058 | alisertib -0.008 | [9] 0.016 | gefitinib 0.02

EXOC4 (UniProt Q96A65)
Chain of UniProt Q96A65 (Q96A65 whole entry, looked up): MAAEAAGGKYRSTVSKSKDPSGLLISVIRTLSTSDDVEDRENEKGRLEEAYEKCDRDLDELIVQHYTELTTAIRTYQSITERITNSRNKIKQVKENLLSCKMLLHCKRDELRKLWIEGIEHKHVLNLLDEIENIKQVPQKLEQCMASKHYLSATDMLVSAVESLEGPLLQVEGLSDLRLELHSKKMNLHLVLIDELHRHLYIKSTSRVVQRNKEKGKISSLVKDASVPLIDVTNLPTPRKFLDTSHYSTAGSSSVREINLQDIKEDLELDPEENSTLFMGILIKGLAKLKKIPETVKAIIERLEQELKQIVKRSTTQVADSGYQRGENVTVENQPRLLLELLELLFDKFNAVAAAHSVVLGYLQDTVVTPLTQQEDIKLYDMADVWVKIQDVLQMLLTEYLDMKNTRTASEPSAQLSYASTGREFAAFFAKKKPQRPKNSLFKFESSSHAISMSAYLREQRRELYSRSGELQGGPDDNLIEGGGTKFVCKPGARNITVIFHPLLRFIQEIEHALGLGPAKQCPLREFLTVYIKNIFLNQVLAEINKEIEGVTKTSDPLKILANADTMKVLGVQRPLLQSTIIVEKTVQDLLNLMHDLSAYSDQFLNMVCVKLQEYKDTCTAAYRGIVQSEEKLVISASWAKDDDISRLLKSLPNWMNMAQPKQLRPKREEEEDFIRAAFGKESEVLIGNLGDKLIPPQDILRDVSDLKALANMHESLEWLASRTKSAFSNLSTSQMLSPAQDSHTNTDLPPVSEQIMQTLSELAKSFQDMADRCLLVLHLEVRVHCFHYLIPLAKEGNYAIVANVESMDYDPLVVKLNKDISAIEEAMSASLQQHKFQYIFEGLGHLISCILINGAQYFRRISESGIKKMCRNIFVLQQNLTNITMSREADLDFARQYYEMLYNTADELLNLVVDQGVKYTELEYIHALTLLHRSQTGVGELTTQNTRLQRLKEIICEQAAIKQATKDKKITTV
inactive: vemurafenib 0.079 | [1] 0.01 | barasertib 0.055 | [2] -0.06 | volasertib -0.055 | [3] 0.025 | [4] 0.022 | [5] -0.079 | saracatinib 0.006 | sotrastaurin 0.018 | alvocidib 0.03 | Tubastatin A -0.073 | [6] -0.053 | defactinib 0.039 | [7] -0.084 | encorafenib 0.022 | [8] 0.078 | alisertib 0.009 | [9] 0.008 | gefitinib -0.035

GALK1 isoform 2 (UniProt P51570)
Chain of UniProt P51570 (P51570 whole entry, looked up): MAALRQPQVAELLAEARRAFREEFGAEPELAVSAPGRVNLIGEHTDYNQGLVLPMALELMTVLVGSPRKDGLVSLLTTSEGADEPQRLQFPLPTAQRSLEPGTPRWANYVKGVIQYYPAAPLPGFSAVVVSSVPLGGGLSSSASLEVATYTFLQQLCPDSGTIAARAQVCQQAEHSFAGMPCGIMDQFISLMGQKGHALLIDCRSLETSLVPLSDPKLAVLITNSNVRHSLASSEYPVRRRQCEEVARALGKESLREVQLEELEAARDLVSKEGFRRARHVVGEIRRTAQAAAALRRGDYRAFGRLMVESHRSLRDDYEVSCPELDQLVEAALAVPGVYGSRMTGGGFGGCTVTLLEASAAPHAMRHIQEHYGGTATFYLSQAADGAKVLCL
inactive: vemurafenib 0.024 | [1] 0.01 | barasertib 0.031 | [2] 0.003 | volasertib -0.054 | [3] -0.009 | [4] 0.085 | [5] -0.055 | saracatinib -0.011 | sotrastaurin 0.031 | alvocidib 0.035 | Tubastatin A -0.132 | [6] -0.005 | defactinib -0.002 | [7] 0 | encorafenib 0.02 | [8] -0.171 | alisertib 0.054 | [9] -0.016 | gefitinib 0.034

ESPL1 (UniProt Q14674)
inactive: vemurafenib 0.049 | [1] 0.204 | barasertib 0.054 | [2] 0.039 | volasertib 0.09 | [3] -0.002 | [4] -0.047 | [5] -0.012 | saracatinib -0.065 | sotrastaurin -0.023 | alvocidib 0.044 | Tubastatin A -0.023 | [6] 0.129 | defactinib -0.188 | [7] 0.053 | encorafenib 0.101 | [8] -0.013 | alisertib 0.004 | [9] -0.233 | gefitinib -0.009

FCHO1 (UniProt O14526)
inactive: vemurafenib 0.023 | [1] 0.033 | barasertib 0.02 | [2] 0.023 | volasertib -0.062 | [3] -0.026 | [4] -0.053 | [5] -0.004 | saracatinib 0.006 | sotrastaurin -0.015 | alvocidib 0.027 | Tubastatin A -0.188 | [6] 0.038 | defactinib 0.039 | [7] 0.038 | encorafenib 0.009 | [8] 0.076 | alisertib 0.009 | [9] -0.021 | gefitinib 0.003

ECI2 (UniProt O75521)
inactive: vemurafenib 0.071 | [1] 0.013 | barasertib 0.007 | [2] 0.059 | volasertib -0.013 | [3] 0.004 | [4] -0.021 | [5] -0.017 | saracatinib -0.003 | sotrastaurin -0.045 | alvocidib -0.033 | Tubastatin A 0.054 | [6] -0.054 | defactinib -0.038 | [7] 0.03 | encorafenib -0.006 | [8] -0.067 | alisertib 0.004 | [9] -0.008 | gefitinib 0.011

DYRK1A (UniProt Q13627)
inactive: vemurafenib -0.06 | [1] -0.009 | barasertib 0.025 | [2] -0.047 | volasertib -0.016 | [3] 0.038 | [4] -0.004 | [5] 0.044 | saracatinib -0.017 | sotrastaurin -0.013 | alvocidib 0.106 | Tubastatin A -0.088 | [6] 0.113 | defactinib 0.016 | [7] -0.034 | encorafenib 0.024 | [8] 0.002 | alisertib -0.008 | [9] 0.017 | gefitinib 0.007

FKBP1A (UniProt P62942)
Chain of UniProt P62942 (P62942 whole entry, looked up): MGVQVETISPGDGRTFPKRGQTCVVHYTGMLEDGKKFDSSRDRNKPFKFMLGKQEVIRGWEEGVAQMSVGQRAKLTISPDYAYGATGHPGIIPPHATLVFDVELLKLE
active: [4] -0.854
inactive: vemurafenib -0.138 | [1] -0.028 | barasertib 0.092 | [2] 0.107 | volasertib 0.163 | [3] -0.036 | [5] 0.146 | saracatinib 0.052 | sotrastaurin -0.017 | alvocidib -0.296 | Tubastatin A 0.047 | [6] 0.06 | defactinib 0.144 | [7] 0.034 | encorafenib 0.005 | [8] -0.061 | alisertib 0.105 | [9] -0.076 | gefitinib -0.003

ESYT2 (UniProt H7BXI1)
inactive: vemurafenib -0.047 | [1] -0.044 | barasertib 0.046 | [2] -0.065 | volasertib -0.036 | [3] -0.009 | [4] 0.037 | [5] -0.068 | saracatinib 0.033 | sotrastaurin -0.003 | alvocidib 0.02 | Tubastatin A 0.038 | [6] -0.02 | defactinib 0.001 | [7] -0.072 | encorafenib 0.053 | [8] -0.1 | alisertib -0.003 | [9] 0.029 | gefitinib -0.006

EP300 (UniProt Q09472)
Chain of UniProt Q09472 (Q09472 whole entry, looked up): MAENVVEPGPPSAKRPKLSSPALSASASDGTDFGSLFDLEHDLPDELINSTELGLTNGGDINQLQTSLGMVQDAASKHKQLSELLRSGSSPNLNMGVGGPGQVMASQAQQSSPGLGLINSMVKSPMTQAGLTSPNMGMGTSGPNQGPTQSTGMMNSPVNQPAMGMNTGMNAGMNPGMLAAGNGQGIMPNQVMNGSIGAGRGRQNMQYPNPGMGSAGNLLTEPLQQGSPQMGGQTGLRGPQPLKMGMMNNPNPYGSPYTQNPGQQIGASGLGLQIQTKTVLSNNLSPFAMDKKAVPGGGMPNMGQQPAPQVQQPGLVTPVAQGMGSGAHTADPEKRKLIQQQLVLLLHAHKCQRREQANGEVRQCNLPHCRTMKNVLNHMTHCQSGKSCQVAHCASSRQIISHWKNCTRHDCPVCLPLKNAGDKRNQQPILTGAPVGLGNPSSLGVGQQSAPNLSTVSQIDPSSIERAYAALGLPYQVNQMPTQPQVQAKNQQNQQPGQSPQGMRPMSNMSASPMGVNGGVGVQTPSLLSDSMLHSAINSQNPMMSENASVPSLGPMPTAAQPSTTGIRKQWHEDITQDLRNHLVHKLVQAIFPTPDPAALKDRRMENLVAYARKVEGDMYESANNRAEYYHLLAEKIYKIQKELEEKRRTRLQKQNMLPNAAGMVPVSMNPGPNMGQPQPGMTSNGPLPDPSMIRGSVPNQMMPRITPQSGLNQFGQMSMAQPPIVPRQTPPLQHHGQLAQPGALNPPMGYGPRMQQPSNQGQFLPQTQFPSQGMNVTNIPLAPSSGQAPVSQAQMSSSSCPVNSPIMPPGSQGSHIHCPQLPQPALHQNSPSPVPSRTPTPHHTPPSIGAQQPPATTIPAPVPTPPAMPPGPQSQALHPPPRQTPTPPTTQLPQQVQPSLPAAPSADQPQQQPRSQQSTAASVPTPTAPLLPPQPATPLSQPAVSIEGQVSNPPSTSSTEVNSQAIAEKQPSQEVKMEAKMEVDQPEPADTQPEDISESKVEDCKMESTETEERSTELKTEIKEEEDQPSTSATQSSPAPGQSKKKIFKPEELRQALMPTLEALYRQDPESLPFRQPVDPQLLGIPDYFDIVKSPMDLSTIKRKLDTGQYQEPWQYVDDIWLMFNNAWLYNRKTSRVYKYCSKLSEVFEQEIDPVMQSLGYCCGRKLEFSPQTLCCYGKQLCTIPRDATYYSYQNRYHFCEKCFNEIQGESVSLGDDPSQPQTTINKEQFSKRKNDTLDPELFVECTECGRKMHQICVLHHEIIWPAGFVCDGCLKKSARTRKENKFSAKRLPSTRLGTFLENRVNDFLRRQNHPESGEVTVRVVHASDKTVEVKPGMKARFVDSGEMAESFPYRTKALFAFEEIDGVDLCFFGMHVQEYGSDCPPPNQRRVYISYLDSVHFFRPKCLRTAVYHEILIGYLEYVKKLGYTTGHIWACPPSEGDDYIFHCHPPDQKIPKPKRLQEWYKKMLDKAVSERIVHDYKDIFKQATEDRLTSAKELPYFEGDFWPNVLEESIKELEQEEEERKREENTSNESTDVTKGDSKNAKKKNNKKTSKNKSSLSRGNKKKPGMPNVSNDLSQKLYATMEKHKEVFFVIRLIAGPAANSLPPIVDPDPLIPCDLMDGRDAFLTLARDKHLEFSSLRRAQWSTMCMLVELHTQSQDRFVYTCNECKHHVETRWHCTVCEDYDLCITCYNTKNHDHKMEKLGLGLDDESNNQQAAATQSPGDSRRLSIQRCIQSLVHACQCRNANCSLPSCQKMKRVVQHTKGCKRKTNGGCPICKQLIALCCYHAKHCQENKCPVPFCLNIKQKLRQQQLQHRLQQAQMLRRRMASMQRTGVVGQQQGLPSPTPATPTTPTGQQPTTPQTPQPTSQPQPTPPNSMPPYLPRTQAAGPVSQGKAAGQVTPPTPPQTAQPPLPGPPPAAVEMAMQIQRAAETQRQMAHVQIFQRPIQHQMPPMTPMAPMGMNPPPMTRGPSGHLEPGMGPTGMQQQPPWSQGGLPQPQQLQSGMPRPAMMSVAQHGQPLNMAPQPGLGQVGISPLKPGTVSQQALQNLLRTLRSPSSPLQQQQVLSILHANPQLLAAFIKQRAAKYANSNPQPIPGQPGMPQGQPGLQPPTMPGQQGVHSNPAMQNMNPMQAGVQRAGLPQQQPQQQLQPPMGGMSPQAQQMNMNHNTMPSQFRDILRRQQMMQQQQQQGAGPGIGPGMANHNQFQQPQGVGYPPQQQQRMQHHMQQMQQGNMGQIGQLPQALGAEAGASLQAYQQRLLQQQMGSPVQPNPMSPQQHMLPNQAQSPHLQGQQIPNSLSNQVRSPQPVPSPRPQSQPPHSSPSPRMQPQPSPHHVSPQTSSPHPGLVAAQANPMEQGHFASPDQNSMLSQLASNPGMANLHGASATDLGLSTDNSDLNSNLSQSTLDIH
inactive: vemurafenib -0.018 | [1] -0.01 | barasertib 0.007 | [2] -0.006 | volasertib -0.042 | [3] -0.009 | [4] -0.151 | [5] 0.058 | saracatinib 0.027 | sotrastaurin -0.022 | alvocidib -0.098 | Tubastatin A 0.035 | [6] -0.026 | defactinib 0.066 | [7] 0.006 | encorafenib 0.031 | [8] 0.105 | alisertib -0.121 | [9] -0.056 | gefitinib -0.054

DVL2 (UniProt O14641)
inactive: vemurafenib 0.067 | [1] -0.172 | barasertib 0.119 | [2] -0.033 | volasertib 0 | [3] 0.007 | [4] 0.011 | [5] -0.003 | saracatinib 0.018 | sotrastaurin -0.055 | alvocidib 0.002 | Tubastatin A -0.079 | [6] -0.039 | defactinib 0.028 | [7] -0.027 | encorafenib -0.018 | [8] -0.036 | alisertib 0.003 | [9] -0.069 | gefitinib 0.006
